Results published in PubChem BioAssay (Tox21).
Inconclusive results are not listed. Activity calls are given as the source filed them. Calls come from the whole dose curve; as a rule, active = well fitted activation curve with a large enough effect in the repeat runs; inconclusive = weak or mixed curves; inactive = flat fitted curve, though single readings scatter.

Experiment: A CellTox Green Cytotoxicity Assay to monitor cytotoxicity in HEK293 cells - 24 hour (AID 1224875); note: nearly all actives have a fitted effect of over 45% in size
Settings: CellTox Green fluorescence; series mostly up to 76.8 µM; activity change: at the top concentration
Source text: National Center for Advancing Translational Sciences [NCATS]
NIH Chemical Genomics Center [NCGC]
U.S. Environmental Protection Agency [EPA]
National Institutes of Environmental Health Sciences [NIEHS]
National Toxicology Program [NTP]
Cell-based models are critical for drug discovery. Determining the natural cytotoxic effects resulting from test compounds is an essential research activity. A CellTox Green Cytotoxicity Assay to monitor cytotoxicity in real time of continues cell culture during 40 hours of the compound treatment was used to screen Tox21 10K library compounds in Hek293 cells. CellTox Green Cytotoxicity Assay is a nonlytic, homogeneous, biofluorescent method to measure cytotoxicity in cell culture after experimental manipulation. The assay system uses a proprietary asymmetric cyanine dye that is excluded from viable cells but preferentially stains the dead cell's DNA. […] Viable cells produce no appreciable increases in fluorescence. Therefore, the fluorescence signal produced by the binding interaction with dead cell DNA is proportional to cytotoxicity.
The mixture of Hek293 cell suspension and reagents were dispensed at 600cells/6 ul/well in 1536-well tissue culture treated black solid bottom plates using a Multidrop dispenser. After the assay plates were incubated at a 37 C/5% CO2 incubator for 5 hours, 23 nL of compounds dissolved in DMSO, positive and negative controls was transferred to the assay plate by a pintool work station. The plates were incubated at 37 C for 40 hours. The fluorescence intensity were measured at 0h, 8h, 16h, 24h, 32h and 40h time points using ViewLux plate reader during compound treatment.
% is set by controls: 0 for no effect and ±100 for the full control effect; potency is the fitted concentration of half-maximal effect.

Compound | activity change | Potency
CCN(CC)CCOc1ccccc1C(=O)CCc1ccccc1 | 7.75% [at 35.3 µM, hits give high values] (inactive) | –
CC(C)c1ccc(C#N)cc1 | 11.4% (inactive) | –
CC(C)(O)c1coc(S(=O)(=O)NC(=O)Nc2c3c(cc4c2CCC4)CCC3)c1 | 1.06% (inactive) | –
COc1cc(OC)c2ccc(=O)oc2c1 | 1.02% (inactive) | –
COc1cc(NS(=O)(=O)c2ccc(N)cc2)nc(C)n1 | 3.02% [at 35.3 µM, hits give high values] (inactive) | –
CN(C)CC/C=C1\c2ccccc2Sc2ccc(Cl)cc21 | – | 26.8 µM (active)
O=C(CCS)OCC(COC(=O)CCS)(COC(=O)CCS)COC(=O)CCS | 3.61% (inactive) | –
CC(=O)OCC1=C(C(=O)O)N2C(=O)[C@@H](NC(=O)CSc3ccncc3)[C@H]2SC1 | 1.34% [at 35.3 µM, hits give high values] (inactive) | –
O=C1CC[C@@H](C(=O)O)N1 | -5.98% [at 35.3 µM, hits give high values] (inactive) | –
O=P(O)(O)Oc1ccccc1 | 18.1% (inactive) | –
CC(=O)N[C@@H](Cc1ccc(O)cc1)C(=O)O | -4.21% [at 35.3 µM, hits give high values] (inactive) | –
Cc1ccc(S(=O)(=O)NC(=O)NC2CCCCC2)cc1 | 2.29% [at 35.3 µM, hits give high values] (inactive) | –
Cc1cccc(C)c1NC(=O)c1cc(S(N)(=O)=O)c(Cl)cc1O | -9.57% [at 35.3 µM, hits give high values] (inactive) | –
ClC1=C(Cl)C1(Cl)Cl | -8.52% (inactive) | –
CCOC(=O)c1c(N)sc2c1CCN(Cc1ccccc1)C2 | -0.558% [at 35.3 µM, hits give high values] (inactive) | –
CC/C=C\C/C=C\C/C=C\CCCCCCCC(=O)OCC | -5.16% (inactive) | –
Nc1ccc(N=Nc2ccc(N)cc2)cc1 | -17.3% [at 35.3 µM, hits give high values] (inactive) | –
CCCCCCCC/C=C\CCCCCCCC(=O)OCCO | -0.919% (inactive) | –
CC1CCC(C(C)CS)CC1S (stereo not given) | – | 43.6 µM (active)
CSCC[C@H](NC(=O)[C@H](Cc1c[nH]c2ccccc12)NC(=O)CCNC(=O)OC(C)(C)C)C(=O)N[C@@H](CC(=O)O)C(=O)N[C@@H](Cc1ccccc1)C(N)=O | -0.418% [at 35.3 µM, hits give high values] (inactive) | –

Compound | activity change | Potency
COC(C)(C)OC | -5.54% (inactive) | –
CCNc1nc(N)nc(Cl)n1 | -6.73% (inactive) | –
O=C(c1ccccc1)C1CCC1 | – | 24.5 µM (active)
CCCCCCCCCCCCCOS(=O)(=O)O | – | 24.5 µM (active)
CC(C)COC(=O)COc1cc(Cl)c(Cl)cc1Cl | -1.87% (inactive) | –
CC[C@H]1OC(=O)[C@H](C)[C@@H](O[C@H]2C[C@@](C)(OC)[C@@H](O)[C@H](C)O2)[C@H](C)[C@@H](O[C@@H]2O[C@H](C)C[C@H](N(C)C)[C@H]2O)[C@](C)(O)C[C@@H](C)C(=O)[C@H](C)[C@@H](O)[C@]1(C)O | -4.03% [at 35.3 µM, hits give high values] (inactive) | –
CCCOC(=O)c1c(Cl)c(Cl)c(Cl)c(Cl)c1C(=O)OCCC | 22.2% (inactive) | –
CCOC(=O)c1ccc(NC(=O)CN2CCCCC2)cc1 | -23.2% [at 35.3 µM, hits give high values] (inactive) | –
O=C(O)CCS | -5.59% (inactive) | –
CC1CCCO1 (stereo not given) | -3.53% (inactive) | –
C=Cc1ccc(OC(C)=O)cc1 | 22.3% (inactive) | –
CC(CO)(CO)C(=O)O | -5.1% (inactive) | –
O=C(C(=O)c1ccco1)c1ccco1 | 18.6% (inactive) | –
CC(C)(C)S | -1.84% (inactive) | –
Cc1cc(CCCOc2c(C)cc(-c3noc(C(F)(F)F)n3)cc2C)on1 | -15.3% [at 35.3 µM, hits give high values] (inactive) | –
CC12CC3CC(C)(C1)CC(N)(C3)C2 | -5.84% [at 35.3 µM, hits give high values] (inactive) | –
O=S(=O)(O)CO | -13.7% (inactive) | –
CC(C)(C(=O)c1cccnc1)c1cccnc1 | -4.61% [at 35.3 µM, hits give high values] (inactive) | –
CC(C)CC(O)CC(C)C | -10.3% (inactive) | –
CC(=O)NCCO | -2.29% (inactive) | –
